Common to all, as to conditions: concentration: 10 µM; 24 h
The subject of test [1] is HCC1569. Description: cell number relative to DMSO (% of DMSO); higher = more cells (less growth inhibition / toxicity). In outline: (§1)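 Compounds were applied at 10 µM for 24 h at 37 °C, in triplicate, to HCC1569 and TDF cells. The cells were then fixed and stained for H1.0, and nuclei were counterstained with DAPI. Nuclear H1.0 intensity or cell number is reported relative to the plate control as a percent, taking the median of replicates. Smoothing for positional effects was applied to HCC1569 values only.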

The test system of test [2] is TDF. The test is described as above. In outline: as §1
Test [3] deals with TDF. Description: H1.0 immunofluorescence intensity relative to DMSO (% of DMSO); higher = stronger H1.0 induction, active = 120 or more. In short, it runs like this:
as §1

In test [4] the test system is HCC1569. Description: H1.0 immunofluorescence intensity relative to DMSO (% of DMSO); higher = stronger H1.0 induction, active = 140 or more. In outline: as §1

Consider 25 compounds from the supplement of paper PMC7156485.

± gives the standard deviation of the averaged measurements.
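For H1.0 immunofluorescence intensity relative to DMSO in this document: TDF is a line of transformed human dermal fibroblasts of mesenchymal origin.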
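For cell number relative to DMSO in this document: TDF denotes transformed human dermal fibroblasts of mesenchymal origin.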

`CN1CCC(=C2c3ccccc3CC(=O)c3sccc32)CC1.O=C(O)C=CC(=O)O` [Ketotifen fumarate]: the cell number came to 101 in test [1] and 99.6 in test [2]. For the same compound, the results for the H1.0 immunofluorescence intensity in test [3] and in test [4] were 91.6 (inactive) and 98.7 (inactive), respectively.

For the compound `CN(C)S(=O)(=O)c1ccc2c(c1)C(=Cc1cc3c([nH]1)CCCC3)C(=O)N2`, the values for the cell number in test [1] and in test [2] were 72.9 and 48, respectively. The H1.0 immunofluorescence intensity was 97.5 (inactive) in test [3] and 184 (active) in test [4].

With `[N-]=[N+]=Nc1ccc(C(=O)CSCC(NC(=O)CCC(N)C(=O)O)C(=O)NCC(=O)O)cc1` (stereo not drawn) [S-(p-Azidophenacyl)glutathione], the cell number was determined as 103 in test [1] and 105 in test [2]. For the same compound, the values for the H1.0 immunofluorescence intensity in test [3] and in test [4] were 95.5 (inactive) and 79.9 (inactive), respectively.

With `COc1ccc(S(=O)(=O)Nc2nc(-c3cccc([N+](=O)[O-])c3)c(CN3CCCCC3)s2)cc1OC`, the cell number in test [1] turned out to be 101; in test [2], 98.9. The results for the H1.0 immunofluorescence intensity in test [3] and in test [4] were 89.5 (inactive) and 110 (inactive), respectively.

With `COc1cc(C2Oc3cc(C4Oc5cc(O)cc(O)c5C(=O)C4O)ccc3OC2CO)ccc1O` (stereo not given) [Silymarin], the cell number in test [1] was determined as 102; in test [2], 93.6. The H1.0 immunofluorescence intensity in test [3] was 95.5 (inactive); in test [4], 88.3 (inactive).

`O=C(NCCN1CCC(n2c(=O)[nH]c3cc(Cl)ccc32)CC1)c1ccc(F)cc1`: the cell number in test [1] is 91.9; in test [2], 98. Moreover, the H1.0 immunofluorescence intensity was 96.6 (inactive) in test [3] and 99.5 (inactive) in test [4].

For `OCCC#Cc1nc(-c2ccc(F)cc2)c(-c2ccncc2)n1CCCc1ccccc1`, the cell number in test [1] stood at 91.8; in test [2], 105. The values for the H1.0 immunofluorescence intensity in test [3] and in test [4] were 82.7 (inactive) and 111 (inactive), respectively.

`CCCCCCCCCC(=O)NC(CN1CCOCC1)C(O)c1ccccc1.Cl` (racemic): the figures for the cell number in test [1] and in test [2] were 94 and 91.9, respectively. Besides, the H1.0 immunofluorescence intensity was 105 (inactive) in test [3] and 109 (inactive) in test [4].

Regarding `NC1CCCCC1N.O=C([O-])C(=O)[O-].[Pt+2]` (stereo not given) [Oxaliplatin], the cell number stood at 87.5 ± 5.5 in test [1] and 87.2 ± 18 in test [2]. The H1.0 immunofluorescence intensity in test [3] is 97.9 (inactive); in test [4], 121 (inactive).

As to `CC[N+](CC)(CC)CCOc1cccc(OCC[N+](CC)(CC)CC)c1OCC[N+](CC)(CC)CC` [Gallamine], the cell number in test [1] was found to be 101; in test [2] it was 107. Besides, the H1.0 immunofluorescence intensity is 93.8 (inactive) in test [3] and 104 (inactive) in test [4].

On to `COc1cc(CC2C(=O)OCC2Cc2ccc(OC)c(OC)c2)ccc1O` (stereo not given), for which the cell number in test [1] was determined as 80.5; in test [2], 74.6. In addition, the H1.0 immunofluorescence intensity in test [3] was 103 (inactive); in test [4], 156 (active).

Regarding `CC1CC2C3CCC4=CC(=O)C=CC4(C)C3(F)C(O)CC2(C)C1(O)C(=O)CO` (stereo not given) [Dexamethasone], the results for the cell number in test [1] and in test [2] were 100 and 102, respectively. The H1.0 immunofluorescence intensity in test [3] was 81.6 (inactive); in test [4], 112 (inactive).

`CCCCC(C)(C)C(O)C=CC1C(O)CC(=O)C1CC=CCCCC(=O)O` (stereo not given) [16,16-Dimethyl-prostaglandin E2]: the values for the cell number in test [1] and in test [2] were 100 and 110, respectively. For the same compound, the H1.0 immunofluorescence intensity in test [3] was 94.7 (inactive); in test [4], 109 (inactive).

Regarding `CCOC(=O)C=C(C)C=CC=C(C)C=Cc1c(C)cc(OC)c(C)c1C` [Etretinate], the cell number was found to be 104 in test [1] and 97.6 in test [2]. In addition, the H1.0 immunofluorescence intensity in test [3] was 101 (inactive); in test [4] it was 115 (inactive).

As to `Oc1cc2c(cc1O)C(c1ccccc1)CNCC2` (racemic), the cell number in test [1] came out at 101; in test [2] it was 113. The H1.0 immunofluorescence intensity in test [3] is 92.2 (inactive); in test [4], 93.5 (inactive).

Take `CC(C)(Sc1cc(C(C)(C)C)c(O)c(C(C)(C)C)c1)Sc1cc(C(C)(C)C)c(O)c(C(C)(C)C)c1` [Probucol]: the cell number in test [1] turned out to be 102; in test [2], 106. The H1.0 immunofluorescence intensity in test [3] was 91.9 (inactive); in test [4], 91.8 (inactive).

Take `CC(ONC(=O)c1cc(C(F)(F)F)cc(C(F)(F)F)c1)C(=O)Nc1ccc(Cl)cc1` (stereo not given): the cell number in test [1] is 85.2; in test [2] it was 93.3. In addition, the H1.0 immunofluorescence intensity is 103 (inactive) in test [3] and 144 (active) in test [4].

In the case of `COc1ccc(-c2cc(=O)c3c(O)cc(OC4OC(COC5OC(C)C(O)C(O)C5O)C(O)C(O)C4O)cc3o2)cc1O` (stereo not given) [Diosmin], the cell number was found to be 104 in test [1] and 107 in test [2]. In addition, the figures for the H1.0 immunofluorescence intensity in test [3] and in test [4] were 91.8 (inactive) and 92 (inactive), respectively.

Regarding `COc1ccc(CNC(=O)Nc2ncc([N+](=O)[O-])s2)cc1` [GSK-3b Inhibitor VIII], the cell number in test [1] was 91; in test [2], 106. The figures for the H1.0 immunofluorescence intensity in test [3] and in test [4] were 96.6 (inactive) and 128 (inactive), respectively.

Turning to `Cl.O[Si](CCCN1CCCCC1)(c1ccc(F)cc1)C1CCCCC1` (stereo not given) [Hexahydro-sila-difenidol hydrochloride, p-fluoro analog], the figures for the cell number in test [1] and in test [2] were 97.5 and 88.2, respectively. Moreover, the H1.0 immunofluorescence intensity in test [3] was 102 (inactive); in test [4], 105 (inactive).

On to `Cl.O=C1NCC2(CCN(CCc3ccccc3)CC2)O1` [Fenspiride hydrochloride], for which the values for the cell number in test [1] and in test [2] were 98.2 and 105, respectively. Moreover, the H1.0 immunofluorescence intensity in test [3] was 93.2 (inactive); in test [4] it was 91 (inactive).

Take `O=C(NO)c1cccc(C(=O)NCCc2ccccc2)c1` [N1-hydroxy-N3-phenethylisophthalamide]: the values for the cell number in test [1] and in test [2] were 105 and 88, respectively. Also, the figures for the H1.0 immunofluorescence intensity in test [3] and in test [4] were 90.4 (inactive) and 101 (inactive), respectively.

`O=C(O)C=Cc1c[nH]c2ccccc12` [3-Beta-Indoleacrylic acid]: the cell number was found to be 97.9 in test [1] and 101 in test [2]. Moreover, the H1.0 immunofluorescence intensity in test [3] is 94.8 (inactive); in test [4], 95.1 (inactive).

For the compound `CCc1c(CC(N)=O)c2cc(OCCCP(=O)(O)O)ccc2n1Cc1ccccc1`, the cell number in test [1] is 101; in test [2] it was 104. Also, the figures for the H1.0 immunofluorescence intensity in test [3] and in test [4] were 96 (inactive) and 101 (inactive), respectively.

Turning to `C1COC(NC(C2CC2)C2CC2)=N1.O=P(O)(O)O` [Rilmenidine phosphate], the values for the cell number in test [1] and in test [2] were 101 and 110, respectively. For the same compound, the H1.0 immunofluorescence intensity in test [3] was 88.5 (inactive); in test [4], 103 (inactive).
